# Data reported in the supplement of paper PMC6897291.
# What was measured:
# [1] = system: U-2932; test: growth inhibition by drug alone (1 - RLU/untreated control) (fraction); higher = stronger inhibition; conditions: 177Lu-lilotomab satetraxetan 0 ug/ml
# Procedure, shortened: (§1)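 RIVA or U-2932 cells were left untreated or pretreated for 18 h with a radiolabelled anti-CD37 antibody conjugate (~600 MBq/mg) at 0.5 µg/ml for RIVA or 1 µg/ml for U-2932. The cells were then washed and seeded at 3,000 cells/well on plates pre-printed with the Selleck Cambridge Cancer Compound library, dosed at 10/100 nM for RIVA and 10/1,000 nM for U-2932. From day 3, RealTime-Glo luminescence was read daily after 1 h at 37°C. Growth inhibition was taken as one minus RLU over the mean of the untreated no-drug wells, of which there were 48 per plate.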
# [2] = system: RIVA; test: as above; conditions: 177Lu-lilotomab satetraxetan 0 ug/ml
# Procedure, shortened: as §1
# [3] = system: U-2932; test: growth inhibition by drug plus 177Lu-lilotomab satetraxetan (1 - RLU/untreated control) (fraction); higher = stronger inhibition; conditions: 177Lu-lilotomab satetraxetan 1 ug/ml
# Procedure, shortened: as §1
# [4] = system: RIVA; test: as above; conditions: 177Lu-lilotomab satetraxetan 0.5 ug/ml
# Procedure, shortened: as §1
Structure (SMILES),"growth inhibition by drug alone ([1]; 10 nM, time (day): 3)","growth inhibition by drug alone ([1]; 10 nM, time (day): 4)","growth inhibition by drug alone ([1]; 10 nM, time (day): 5)","growth inhibition by drug alone ([1]; 10 nM, time (day): 6)","growth inhibition by drug alone ([1]; 1000 nM, time (day): 3)","growth inhibition by drug alone ([1]; 1000 nM, time (day): 4)","growth inhibition by drug alone ([1]; 1000 nM, time (day): 5)","growth inhibition by drug alone ([1]; 1000 nM, time (day): 6)","growth inhibition by drug alone ([2]; 10 nM, time (day): 3)","growth inhibition by drug alone ([2]; 10 nM, time (day): 4)","growth inhibition by drug alone ([2]; 10 nM, time (day): 5)","growth inhibition by drug alone ([2]; 10 nM, time (day): 6)","growth inhibition by drug alone ([2]; 100 nM, time (day): 3)","growth inhibition by drug alone ([2]; 100 nM, time (day): 4)","growth inhibition by drug alone ([2]; 100 nM, time (day): 5)","growth inhibition by drug alone ([2]; 100 nM, time (day): 6)","growth inhibition by drug plus 177Lu-lilotomab satetraxetan ([3]; 10 nM, time (day): 3)","growth inhibition by drug plus 177Lu-lilotomab satetraxetan ([3]; 10 nM, time (day): 4)","growth inhibition by drug plus 177Lu-lilotomab satetraxetan ([3]; 10 nM, time (day): 5)","growth inhibition by drug plus 177Lu-lilotomab satetraxetan ([3]; 10 nM, time (day): 6)","growth inhibition by drug plus 177Lu-lilotomab satetraxetan ([3]; 1000 nM, time (day): 3)","growth inhibition by drug plus 177Lu-lilotomab satetraxetan ([3]; 1000 nM, time (day): 4)","growth inhibition by drug plus 177Lu-lilotomab satetraxetan ([3]; 1000 nM, time (day): 5)","growth inhibition by drug plus 177Lu-lilotomab satetraxetan ([3]; 1000 nM, time (day): 6)","growth inhibition by drug plus 177Lu-lilotomab satetraxetan ([4]; 10 nM, time (day): 3)","growth inhibition by drug plus 177Lu-lilotomab satetraxetan ([4]; 10 nM, time (day): 4)","growth inhibition by drug plus 177Lu-lilotomab satetraxetan ([4]; 10 nM, time (day): 5)","growth inhibition by drug plus 177Lu-lilotomab satetraxetan ([4]; 10 nM, time (day): 6)","growth inhibition by drug plus 177Lu-lilotomab satetraxetan ([4]; 100 nM, time (day): 3)","growth inhibition by drug plus 177Lu-lilotomab satetraxetan ([4]; 100 nM, time (day): 4)","growth inhibition by drug plus 177Lu-lilotomab satetraxetan ([4]; 100 nM, time (day): 5)","growth inhibition by drug plus 177Lu-lilotomab satetraxetan ([4]; 100 nM, time (day): 6)"
CN(C)c1ccccc1CN1CCCN(Cc2ccccc2N(C)C)C1c1ccncc1,0.0601,0.0484,-0.0775,-0.0436,-0.0515,0.0164,-0.0723,-0.322,-0.0275,-0.0402,-0.0946,-0.333,-0.107,-0.0882,-0.101,-0.219,-0.0506,-0.00857,0.0315,0.0251,-0.133,-0.00158,-0.031,-0.0122,0.403,0.514,0.537,0.54,0.416,0.506,0.504,0.487
CN1CCN(CCOc2cc(OC3CCOCC3)c3c(Nc4c(Cl)ccc5c4OCO5)ncnc3c2)CC1 [Saracatinib (AZD0530)],0.0465,0.00941,-0.0204,-0.381,-0.139,-0.146,-0.173,-0.33,-0.108,-0.164,-0.326,-0.893,-0.52,-0.418,-0.423,-0.554,-0.0675,-0.00671,0.0506,0.0536,-0.174,-0.108,-0.0137,0.1,0.366,0.494,0.508,0.537,0.458,0.536,0.549,0.544
COc1cc2c(N3CCN(C(=O)Nc4ccc(OC(C)C)cc4)CC3)ncnc2cc1OCCCN1CCCCC1 [Tandutinib (MLN518)],-0.0695,-0.0613,-0.013,0.108,-0.0914,-0.0805,-0.0691,-0.0707,-0.157,-0.175,-0.185,-0.222,-0.102,-0.12,-0.163,-0.231,-0.106,-0.0661,-0.0234,0.112,-0.163,-0.112,-0.0614,0.0615,,,,,,,,
Cn1cnc(N)c2ncnc1-2 [3-Methyladenine],0.0713,0.0365,0.0189,0.0577,0.00855,0.0177,-0.0282,-0.00202,0.018,-0.00798,-0.0197,-0.0603,-0.346,-0.249,-0.276,-0.338,0.0187,0.0789,0.12,0.165,-0.00331,0.0603,0.0974,0.207,0.557,0.602,0.615,0.612,0.517,0.565,0.57,0.56
